Measured values reported in PubChem BioAssay AID1053197 (The Scripps Research Institute Molecular Screening Center, 2014).
In all, about 370,000 compounds went through this assay and about 2,600 (0.7%) were called active. Only a selection was taken, and actives are over-represented in it overall. Unmarked numbers belong to inactive results.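 How the source made its calls: active means inhibition above a cutoff: mean of compounds within the control limits plus 3 SD of those (cut at about 17% in these data); inactive means the rest.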

The compounds below were run against Sialate O-acetylesterase (Homo sapiens) (UniProt Q9HAT2) (assay: human SIAE inhibitors, primary screen, biochemical, fluorescence polarization, FP-Rh probe, 1536-well HTS (AID 1053197;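 further: 0% = plate median of compound wells and 100% = probe without SIAE protein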)). Conditions: SIAE FP-Rh probe binding, at 9.66 µM, stronger effect = higher value.
Sialate O-acetylesterase (Homo sapiens), sequence (Q9HAT2 whole entry, looked up): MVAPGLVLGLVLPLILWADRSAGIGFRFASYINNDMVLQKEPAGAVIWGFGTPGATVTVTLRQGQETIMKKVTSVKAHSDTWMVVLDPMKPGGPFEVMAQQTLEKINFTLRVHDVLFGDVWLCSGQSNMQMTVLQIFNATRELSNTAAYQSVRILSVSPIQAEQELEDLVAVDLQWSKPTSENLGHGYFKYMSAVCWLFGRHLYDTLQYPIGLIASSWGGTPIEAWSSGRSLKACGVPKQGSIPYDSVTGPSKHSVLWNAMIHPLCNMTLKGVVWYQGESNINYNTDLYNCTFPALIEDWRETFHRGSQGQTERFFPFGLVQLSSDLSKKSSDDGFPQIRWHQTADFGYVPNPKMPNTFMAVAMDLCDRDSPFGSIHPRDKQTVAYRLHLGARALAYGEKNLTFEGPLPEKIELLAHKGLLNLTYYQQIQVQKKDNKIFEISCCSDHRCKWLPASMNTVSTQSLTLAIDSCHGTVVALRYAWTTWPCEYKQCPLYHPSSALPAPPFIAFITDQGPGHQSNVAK

Compound | inhibition
Cc1ccc(-c2nc(C3CCCN(S(=O)(=O)c4ccc(Br)s4)C3)no2)cc1 (configuration not stated) | 3.3%
COc1ccc(Cn2ccc3ccc(-c4ccc5ccn(Cc6ccccc6C)c5c4)cc32)cc1 | 1.75%
Cc1cccc(C)c1NC(=O)COC(=O)c1c(C)nn(-c2ccccc2)c1C | 2.02%
CCC[C@H]1C(=O)CC[C@@]23CCCN2C(=O)CCC[C@@H]13 | -0.79%
CCC(=O)c1c(CC)c2n3c1=CC[C@H]3CC(Br)C=2 (some centres not stated) | -1.56%
C[C@H]1CCC/C=C/C(=O)c2c(O)cc(O)cc2CC(=O)O1 | 5.43%
O=S1(=O)c2ccc(Br)cc2OC[C@@H](Cc2ccccc2)N1Cc1cn(Cc2ccco2)nn1 | -0.13%
COc1ccc(CCNC(=O)C2CCCN(S(=O)(=O)c3ccc(OC)cc3)C2)cc1 (configuration not stated) | -4.52%
Cc1ccc2c(c1)C1CN(C)CCC1N2C(=S)Nc1ccc(OC(F)F)cc1 (configuration not stated) | 19% (active)
CCC(=O)Nc1ccc(C(=O)CSc2nnc(CNc3ccc(Cl)cc3)o2)cc1OC | -0.55%
O=C(CSc1nnc(-c2ccccc2)n1Cc1ccco1)Nc1ccccc1-c1ccccc1 | -6.96%
CC(C)(C)OC(=O)NCCc1ccccc1/C=C/S(=O)(=O)NCc1ccc(F)cc1 | 3.43%
CNS(=O)(=O)c1ccc2c(c1)[nH]c(=S)n2C | 18.6% (active)
Cc1ccc(S(=O)(=O)N2CCOCC2)cc1C(=O)Nc1ccccc1N1CCCC1 | 12.1%
Cc1cc(=O)[nH]c(SCC(=O)Nc2ccc(Cl)cc2C)n1 | 1.99%
CCCCC(=O)NC(c1ccc(OC)c(OC)c1)c1ccc2cccnc2c1O (configuration not stated) | 15.1%
CC(=O)Nc1cnc(-c2ccc(O)cc2C)cn1 | 1.05%
Cc1ccc(/C=N/NC(=O)c2cc3ccccc3cc2O)o1 | 21.5% (active)
O=C(NC1CCN(Cc2ccccc2)CC1)c1cc(Br)c(Br)[nH]1 | -7.58%
O=C(Nc1ccccc1N1CCCC1)c1ccc(F)c(S(=O)(=O)N2CCOCC2)c1 | 20.5% (active)
CSc1ccc(C=Nn2c(-c3ccc(F)cc3)n[nH]c2=S)cc1 | 2.39%
COCCN(C(=O)c1ccco1)c1nnc(-c2ccc(OC)cc2)s1 | -0.46%
C=CCN1C(=O)[C@H](CC(=O)N2CCN(C(=O)OCC)CC2)[C@@]2(C(=O)OCC)CCCC=C12 | 10.1%
O=C(NCCCc1ccccc1)[C@H](Cc1ccccc1)NC1(C(=O)NCCc2c[nH]c3ccccc23)CCC1 | 4.77%
CC(=O)OCCN1CCCC12CCC(c1ccccc1)CC2 (configuration not stated) | -7.94%
CC(C)CSc1nnc(-c2cccnc2)n1Cc1ccccc1 | 0.87%

Compound | inhibition
C=CCOC/C=C/C#CCN(CC=C)Cc1ccc(OC)cc1OC | -0.76%
COC(=O)[C@]12C[C@H](CC(=O)NCc3ccccc3)C(=O)N(Cc3ccccc3)C1=C[C@H](COCc1ccccc1)O[C@@H]2C | -4.26%
FC(F)(F)c1cccc(NC(=S)OC2CCC23CCC(c2ccccc2)CC3)c1 (configuration not stated) | -8.64%
CCc1ccc(/C=N/NC(=O)c2nnn(-c3nonc3N)c2CN2CCc3ccccc32)cc1 | -0.3%
CC(C)(O)C#Cc1ccc(C(=O)N2CCC(C(N)=O)(N3CCCCC3)CC2)cc1 | 22.5% (active)
CCCCC(=O)N[C@@H]1CC[C@@]23CCCN2C(=O)CCC[C@H]3[C@H]1C | -5.34%
Cc1cccc(NC(=O)C[C@H]2CC[C@H]3[C@@H](COc4ccc(NC(=O)Nc5ccccc5)cc4C(=O)N3C)O2)c1 | -1.56%
Cc1nc2ccc(S(=O)(=O)NC(C(=O)N3CCCCCC3)C(C)C)cc2s1 (configuration not stated) | -3.13%
Cc1c(C(C)c2ccccc2O)[nH]c2ccccc12 (configuration not stated) | 3.42%
COc1ccc(-n2c(SCC(=O)Nc3ccc(C)c(Cl)c3)nc3ccccc3c2=O)cc1 | -5.2%
CC(C)(C)c1ccc(C(=O)Nc2cc(Cl)c(Br)cc2C(=O)O)cc1 | -77.3%
CC(C)CNC(=O)OCc1cn(Cc2ccc(F)cc2)nn1 | -8.33%
CCOc1cc(N2CCOCC2)c(OCC)cc1NC(=O)C1=NN(c2cccc(C)c2)C(=O)CC1 | 7.16%
CCCCn1c(N)c(N(CC(C)C)C(=O)CSc2ccc([N+](=O)[O-])cc2)c(=O)[nH]c1=O | 17.8% (active)
CCOc1ccccc1Nc1ccc(C(=O)O)cc1[N+](=O)[O-] | 17.1% (active)
CCCCOCCCNC(=O)C[C@H]1C[C@@]2(C(=O)OC)C(=C[C@H](C(C)(C)C)O[C@@H]2C)N(CCc2ccc(OC)c(OC)c2)C1=O | -1.28%
COC(=O)C[C@@H]1CC[C@@H]2[C@@H](COc3ccc(NC(=O)Nc4ccc(F)c(F)c4)cc3C(=O)N2C)O1 | -2.22%
CCOC(=O)C1CCN(C(=O)C(C)(C)NC(=O)Nc2ccc(F)c(F)c2)CC1 | 0.69%
CCOC(=O)c1ccc(NNC(C)=O)c([N+](=O)[O-])c1 | 3.08%
COc1cccc2c1C(=O)c1c(O)c3c(c(O)c1C2=O)CC(O)(C(C)=NNC(=O)c1ccc(Cl)c(Cl)c1)CC3OC1CC(N)C(O)C(C)O1 (configuration not stated) | 62.7% (active)
CCOc1ccc(/C=N/OCC(=O)NCc2cccs2)cc1 | -7.11%
COCCOC(=O)c1sc(=S)n(CCOC)c1N | 35.8% (active)
NS(=O)(=O)c1ccc(NC(=O)COC(=O)c2c3c(nc4ccccc24)/C(=C\c2ccc4c(c2)OCO4)CCC3)cc1 | 43.9% (active)
CNC(=S)N/N=C/c1ccc(OCc2ccccc2)c(Br)c1 | -1.33%
COC(=O)[C@@]12CCCCC3=C1N(CCC3)C(=O)[C@H]2CC(=O)NCc1cccc2ccccc12 | 3.42%
COC(=O)CN1C(=O)C(O)=C(C(C)=O)C1c1ccc([N+](=O)[O-])cc1 (configuration not stated) | -9.46%
